Results reported in PubChem BioAssay (EPA / NIEHS).
Inconclusive results are not listed. The source made the active and inactive calls. How the source made its calls, unless noted: active means hit-call score of the fitted dose curve at least 0.9, where 1 is the maximum; inactive means score below 0.9.

Columns and labels:
[1] = IUF_NPC1_viability_72hr: Viability Assessment at 72 hours in the Leibniz Research Institute for Environmental Medicine (IUF) Neural Progenitor Cell Proliferation Assay (NPC1) (AID 2284209)
Outline: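 Single spheres (0.25-0.35 mm) of human fetal cortex-derived neural progenitor cells were grown in proliferation medium with EGF and FGF at 37C and 5% CO2. They were exposed for 72 h without renewal, and viability was read by alamar blue resorufin fluorescence.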

[2] = CCTE_Mundy_HCI_Cortical_Synap_Neur_Matur_BPCount: CCTE's Synaptogenesis and Neurite Maturation Assay in rat cortical cells for Branch Point Count, Mundy Lab (AID 2284211)
Outline: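 Rat primary cortical cultures, AraC added DIV 5; chemicals dosed DIV 7 through DIV 12. Fixed cells stained for MAP2, synaptophysin and Hoechst; neurite branch points counted by automated high-content imaging, fitted relative to DMSO.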

[3] = CCTE_Mundy_HCI_Cortical_NOG_NeuriteCount: CCTE's Neurite Outgrowth Assay in rat cortical cells for Neurite Count, Mundy Lab (AID 2284212);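 further: cells fixed about two days after chemical exposure began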
Outline: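 Neurite number per cell from high-content imaging of betaIII-tubulin immunostaining, with Hoechst nuclear counterstain.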

[4] = CCTE_Mundy_HCI_Cortical_NOG_NeuriteLength: CCTE's Neurite Outgrowth Assay in rat cortical cells for Neurite Length, Mundy Lab (AID 2284213);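 further: neurites imaged about 48 to 50 h after chemical exposure began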
Outline: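 Neurite length was read by high-content imaging of βIII-tubulin-labelled neurites in rat primary cortical cultures. Activity was fitted relative to DMSO.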

[5] = CCTE_Mundy_HCI_Cortical_Synap_Neur_Matur_NeuriteLength: CCTE's Synaptogenesis and Neurite Maturation Assay in rat cortical cells for Neurite Length, Mundy Lab (AID 2284214)
Outline: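 Rat primary cortical cultures, AraC added DIV 5, dosed DIV 7 through DIV 12 […]. Fixed, MAP2/synaptophysin immunostained with Hoechst; neurite length by high-content imaging, fitted in positive direction versus DMSO.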

[6] = CCTE_Mundy_HCI_Cortical_Synap_Neur_Matur_NeuriteSpotCountPerNeuron: CCTE's Synaptogenesis and Neurite Maturation Assay in rat cortical cells for Neurite Spot Count per Neuron Count, Mundy Lab (AID 2284215)
Outline: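 Rat primary cortical cultures given AraC at DIV 5, dosed from DIV 7 to DIV 12 with media change. Fixed, stained for MAP2, synaptophysin and Hoechst; neurite-associated synaptophysin puncta per neuron quantified by high-content imaging versus DMSO.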

[7] = CCTE_Mundy_HCI_Cortical_Synap_Neur_Matur_SynapseCount: CCTE's Synaptogenesis and Neurite Maturation Assay in rat cortical cells for Synapse Count, Mundy Lab (AID 2284218)
Outline: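 Rat primary cortical cultures, AraC at DIV 5, chemical dosing DIV 7 to DIV 12 (288.33 h). Fixed cells stained for MAP2, synaptophysin and Hoechst; synapses per neuron counted by high-content imaging, loss of signal versus DMSO.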

[8] = CCTE_Mundy_HCI_Cortical_Synap_Neur_Matur_NeuriteCount: CCTE's Synaptogenesis and Neurite Maturation Assay in rat cortical cells for Neurite Count, Mundy Lab (AID 2284222)
Outline: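 Primary rat cortical cells were plated, treated with AraC at DIV 5, then exposed to chemicals from DIV 7 through DIV 12. After fixation and immunostaining for MAP2 and synaptophysin, imaging quantified neurites, with DMSO as the negative control.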

[9] = CCTE_Mundy_HCI_Cortical_Synap_Neur_Matur_CellBodySpotCount: CCTE's Synaptogenesis and Neurite Maturation Assay in rat cortical cells for Cell Body Spot Count, Mundy Lab (AID 2284223)
Outline: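 Primary rat cortical cultures, AraC added at DIV 5; dosed DIV 7 through DIV 12 […]. Fixed, stained for MAP2 and synaptophysin with Hoechst; cell body-associated synaptophysin puncta per neuron counted by high-content imaging, loss vs DMSO.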

[10] = CCTE_Mundy_HCI_hNP1_Pro_ResponderAvgInten: CCTE's Proliferation Assay in human neuroprogenitor cells, Mundy Lab (AID 2284224; active means hit-call score of the fitted dose curve at least 0.9, where 1 is the maximum;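 further: human neural progenitor cells hNP1 derived from WA09 embryonic stem cells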)
Outline: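 Human neuroprogenitors (hNP1, WA09 lineage) receive test chemical after 40 to 44 hours of attachment. A four-hour BrdU pulse begins twenty hours later, followed by fixation and high content imaging; signal is referenced to DMSO controls.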

[11] = UKN2_HCS_IMR90_cell_viability: Viability Assessment in the University of Konstanz (UKN) Leist Lab Neural Crest Cell Migration Assay in human induced IMR90 Pluripotent Stem Cells (UKN2) (AID 2284233);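 further: viability of neural crest cells differentiated from IMR90 iPSC measured by calcein-AM fluorescence imaging; cells exposed to compound for 24 h after a 24 h migration phase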
Outline: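 iPSC-derived (IMR90) neural crest cells seeded around silicone stoppers on PLO/laminin/fibronectin; after 24 h migration in N2-S with EGF/FGF, chemical added for 24 h. Calcein-AM/Hoechst stained 30 min, high-content imaged; bidirectional fit versus DMSO.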

[12] = CCTE_Mundy_HCI_Cortical_NOG_NeuronCount: CCTE's Neurite Outgrowth Assay in rat cortical cells for Neuron Count, Mundy Lab (AID 2284236; active means hit-call score of the fitted dose curve at least 0.9, where 1 is the maximum;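 further: neurons counted by imaging betaIII-tubulin and Hoechst stained cortical cells; cells exposed to compound for about 48 hours before fixation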)
Outline: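 Read-out: neuron number by high-content imaging of betaIII-tubulin (Alexa Fluor-488) and Hoechst-labelled rat primary cortical cells.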

[13] = CCTE_Mundy_HCI_Cortical_NOG_BPCount: CCTE's Neurite Outgrowth Assay in rat cortical cells for Branch Point Count, Mundy Lab (AID 2284237);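 further: branch points counted about two days after chemical exposure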
Outline: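 Measured 50.33 h after dosing, this morphology endpoint uses rat primary cortical cultures labelled for betaIII-tubulin. Branch points are quantified by high-content imaging, with DMSO as negative control and baseline.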

[14] = CCTE_Mundy_HCI_hNP1_Casp3_7: CCTE's Caspase-Glo 3/7 Assay in human neuroprogenitor cells for Apoptosis, Mundy Lab (AID 2284240)
Outline: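 Neuroepithelial-lineage stem cells from WA09 embryonic cells were treated with chemicals after 40–44 h of culture. Twenty-four hours later, caspase-3/7 activation was detected luminescently after a 30 min room-temperature reagent step, with DMSO as baseline.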

[15] = CCTE_Mundy_HCI_hNP1_CellTiter: CCTE's Cell Titer-Glo 2 Assay in human neuroprogenitor cells for Viability, Mundy Lab (AID 2284241; active means hit-call score of the fitted dose curve at least 0.9, where 1 is the maximum;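 further: a hit is a drop in ATP luminescence versus DMSO meaning reduced viability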)
Outline: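 Measures ATP content in human neural progenitors derived from WA09 embryonic cells. Read-out at 26.5 hours after dosing, with DMSO serving as the negative control and baseline.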

[16] = CCTE_Mundy_HCI_Cortical_Synap_Neur_Matur_NeuronCount: CCTE's Synaptogenesis and Neurite Maturation Assay in rat cortical cells for Neuron Count, Mundy Lab (AID 2284242; active means hit-call score of the fitted dose curve at least 0.9, where 1 is the maximum;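 further: hits reduce neuron count versus DMSO baseline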)
Outline: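 Rat primary cortical cells, AraC added at DIV 5, dosed with media change from DIV 7 to DIV 12. Fixed, Hoechst-stained and immunolabelled for MAP2 and synaptophysin; neuron number counted by high-content imaging, loss fitted versus DMSO.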

[17] = IUF_NPC2c_oligodendrocyte_migration_120hr: Leibniz Research Institute for Environmental Medicine (IUF) 120-hour Neural Progenitor Cell Migration Assay for Oligodendrocyte Migration (NPC2c) (AID 2284297);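 further: O4-positive oligodendrocyte migration distance divided by radial glia migration distance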
Outline: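 Human fetal neural progenitor spheres (0.3 mm) are plated on poly-D-lysine/laminin in N2 differentiation medium and exposed for 120 h, with half-medium renewal at day 3. Oligodendrocyte (O4+) migration distance comes from ICC imaging, normalised to radial glia migration.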

[18] = IUF_NPC2a_radial_glia_migration_120hr: Leibniz Research Institute for Environmental Medicine (IUF) 120-hour Neural Progenitor Cell Migration Assay for Radial Glia Migration (NPC2a) (AID 2284298)
Outline: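 Human fetal-cortex neural progenitor spheres (0.3 mm) plated on poly-D-lysine/laminin in N2 differentiation medium, exposed 120 h at 37C with half-medium renewal at day 3. Radial glia migration distance (um) measured from Hoechst-stained nuclei images; DMSO baseline.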

[19] = IUF_NPC2a_radial_glia_migration_72hr: Leibniz Research Institute for Environmental Medicine (IUF) 72-hour Neural Progenitor Cell Migration Assay for Radial Glia Migration (NPC2a) (AID 2284299)
Outline: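 Human fetal neural progenitor spheres (0.3 mm) plated on poly-D-lysine/laminin in N2 differentiation medium and exposed from day 0 at 7 concentrations; radial glia migration distance from sphere edge measured at 72 h on brightfield images, mean of four directions, vs DMSO.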

[20] = IUF_NPC2b_neuronal_migration_120hr: Leibniz Research Institute for Environmental Medicine (IUF) 120-hour Neural Progenitor Cell Migration Assay for Neuron Migration (NPC2b) (AID 2284300)
Outline: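 0.3 mm hNPC spheres on poly-D-lysine/laminin in N2 differentiation medium exposed 120 h, half-medium refresh day 3; 7 concentrations, DMSO max 0.1%. Neuron (TUBB3) distance from sphere core by ICC imaging, normalised to radial glia migration.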

[21] = IUF_NPC3_neuronal_differentiation_120hr: Leibniz Research Institute for Environmental Medicine (IUF) 120-hour Neuronal Differentiation Assay (NPC3) (AID 2284301)
Outline: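 Primary human fetal neural progenitor spheres (GW 16-19, 0.3 mm) plated on poly-D-lysine/laminin in N2 medium, exposed from day 0 for 120 h with half-medium refresh at day 3. TUBB3+ cells as percent of Hoechst nuclei in migration area; DMSO baseline.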

[22] = IUF_NPC4_neurite_length_120hr: Leibniz Research Institute for Environmental Medicine (IUF) 120-hour Neuronal Morphology Assay for Neurite Length (NPC4) (AID 2284302)
Outline: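 Human fetal cortex (GW 16-19) neural progenitor spheres, 0.3 mm, were plated on poly-D-lysine/laminin in N2 differentiation medium and exposed from day 0 for 120 h, half-feeding at day 3. Mean TUBB3+ neurite length (µm) came from skeletonized images, relative to DMSO.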

[23] = IUF_NPC5_oligodendrocyte_differentiation_120hr: Leibniz Research Institute for Environmental Medicine (IUF) 120-hour Oligodendrocyte Differentiation Assay (NPC5) (AID 2284304; active means hit-call score of the fitted dose curve at least 0.9, where 1 is the maximum;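 further: primary human fetal neural progenitor spheres plated to migrate and differentiate; share of O4-positive cells among Hoechst nuclei found by CNN image analysis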)
Outline: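 Human fetal neural progenitor spheres (0.3 mm) plated on poly-D-lysine/laminin in N2 differentiation medium and exposed for 120 h at 7 concentrations, with half-medium renewal at day 3. O4-positive cells identified by CNN, expressed as percent of Hoechst nuclei.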

[24] = IUF_NPC4_neurite_area_120hr: Leibniz Research Institute for Environmental Medicine (IUF) 120-hour Neuronal Morphology Assay for Neurite Area (NPC4) (AID 2284305; active means hit-call score of the fitted dose curve at least 0.9, where 1 is the maximum)
Outline: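 Human fetal cortex-derived neural progenitor spheres (0.3 mm, GW 16-19) plated on poly-D-lysine/laminin in N2 differentiation medium and exposed from day 0 for 120 h across 7 concentrations plus solvent control. Neurite area is mean pixel area per TUBB3-positive neuron via skeletonization, analysed relative to DMSO.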

[25] = IUF_NPC2-5_cytotoxicity_72hr: Cytotoxicity Assessment at 72 hours in the Leibniz Research Institute for Environmental Medicine (IUF) Neural Progenitor Cell Migration and Differentiation Assay for Cytotoxicity (NPC2-5) (AID 2284306; active means hit-call score of the fitted dose curve at least 0.9, where 1 is the maximum;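 further: LDH release into supernatant measured by resorufin fluorescence marking membrane damage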)
Outline: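 Human fetal (GW 16-19) neural progenitor spheres, 0.3 mm, plated on poly-D-lysine/laminin in N2 differentiation medium and exposed from day 0 to 7 concentrations plus solvent control (DMSO ≤0.1%). LDH-dependent resazurin-to-resorufin fluorescence in supernatant at 72 h.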

[26] = IUF_NPC2-5_cytotoxicity_120hr: Cytotoxicity Assessment at 120 hours in the Leibniz Research Institute for Environmental Medicine (IUF) Neural Progenitor Cell Migration and Differentiation Assay (NPC2-5) (AID 2284307; active means hit-call score of the fitted dose curve at least 0.9, where 1 is the maximum;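 further: LDH released into supernatant as membrane damage marker via resorufin fluorescence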)
Outline: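 Human fetal (GW 16-19) neural progenitor spheres (0.3 mm) plated on poly-D-lysine/laminin in N2 differentiation medium, exposed 120 h with half-medium renewal at day 3; 7 concentrations plus solvent control, DMSO ≤0.1%. LDH release in supernatant read by resorufin fluorescence.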

[27] = IUF_NPC2-5_cell_number_120hr: Cell Number Assessment at 120 hours in the Leibniz Research Institute for Environmental Medicine (IUF) Neural Progenitor Cell Migration and Differentiation Assay (NPC2-5) (AID 2284308);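 further: count of Hoechst-stained nuclei in migration zone around plated human neural progenitor spheres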
Outline: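 Human fetal neural progenitor spheres (0.3 mm) plated on poly-D-lysine/laminin in N2 differentiation medium, exposed five days across 7 concentrations with half-medium refresh at day 3. Hoechst-positive nuclei counted in migration area at 120 h, relative to DMSO.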

[28] = IUF_NPC2-5_viability_120hr: Viability Assessment at 120 hours in the Leibniz Research Institute for Environmental Medicine (IUF) Neural Progenitor Cell Migration and Differentiation Assay (NPC2-5) (AID 2284312)
Outline: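 Human fetal (GW 16-19) neural progenitor spheres of 0.3 mm were plated on poly-D-lysine/laminin in N2 differentiation medium and exposed from day 0 for 120 h, with half-medium refresh at day 3. Viability was read as alamar blue resazurin-to-resorufin fluorescence against DMSO.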

[29] = IUF_NPC1_cytotoxicity_72hr: Cytotoxicity Assessment at 72 hours in the Leibniz Research Institute for Environmental Medicine (IUF) Neural Progenitor Cell Proliferation Assay (NPC1) (AID 2284332; active means hit-call score of the fitted dose curve at least 0.9, where 1 is the maximum;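 further: rising LDH signal means more cytotoxicity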)
Outline: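 Human fetal neural progenitor spheres (0.3 mm) in EGF/FGF proliferation medium, 37C, exposed 72 h without renewal. LDH release in supernatant read by resorufin fluorescence; gain of signal scored relative to dynamic range.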

[30] = CCTE_Mundy_HCI_iCellGluta_NOG_NeuronCount: CCTE's Neurite Outgrowth Assay in iCellGluta cells for Neuron Count, Mundy Lab (AID 2284340; active means hit-call score of the fitted dose curve at least 0.9, where 1 is the maximum;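 further: cells fixed about 48 h after compound addition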)
Outline: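 Neuron count read by automated high-content imaging of Hoechst 33342 and betaIII-tubulin/Alexa Fluor-488 labelling in human iPSC glutamatergic neurons. Activity fitted relative to DMSO.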

[31] = CCTE_Mundy_HCI_iCellGluta_NOG_NeuriteCount: CCTE's Neurite Outgrowth Assay in iCellGluta cells for Neurite Count, Mundy Lab (AID 2284342; active means hit-call score of the fitted dose curve at least 0.9, where 1 is the maximum;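 further: chemical exposure about 48 hours starting 2 hours after plating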)

Structure (SMILES): Cc1c(O)cccc1C(=O)N[C@@H](CSc1ccccc1)[C@H](O)CN1C[C@H]2CCCC[C@H]2C[C@H]1C(=O)NC(C)(C)C
- AC50 [1]: 14 µM (active)
- AC50 [2]: 4.72 µM (active)
- AC50 [3]: 33.8 µM (active)
- AC50 [4]: 28.9 µM (active)
- AC50 [5]: 4.56 µM (active)
- AC50 [6]: 2.49 µM (active)
- AC50 [7]: 3.11 µM (active)
- AC50 [8]: 5.46 µM (active)
- AC50 [9]: 6.41 µM (active)
- AC50 [10]: 13.8 µM (active)
- outcome [11]: inactive
- AC50 [12]: 25 µM (active)
- AC50 [13]: 15.4 µM (active)
- AC50 [14]: 18.7 µM (active)
- AC50 [15]: 11.1 µM (active)
- AC50 [16]: 4.18 µM (active)
- AC50 [17]: 12.7 µM (active)
- AC50 [18]: 8.08 µM (active)
- AC50 [19]: 13.4 µM (active)
- AC50 [20]: 19.9 µM (active)
- AC50 [21]: 7.87 µM (active)
- AC50 [22]: 7.21 µM (active)
- AC50 [23]: 0.596 µM (active)
- AC50 [24]: 8.75 µM (active)
- AC50 [25]: 14.5 µM (active)
- AC50 [26]: 9.82 µM (active)
- AC50 [27]: 8.12 µM (active)
- AC50 [28]: 7.38 µM (active)
- outcome [29]: inactive
- AC50 [30]: 39.4 µM (active)
- AC50 [31]: 37.4 µM (active)
